Assay outcomes deposited in PubChem BioAssay by ICCB-Longwood Screening Facility, Harvard Medical School.
Most compounds without a hit are left out; they make up all but 1.5% or so of the library.
PV pol inh – poliovirus RNA polymerase inhibition; P03300; poliovirus polymerase elongation, fluorescence polarization; hits give low values; % elongation, % (compound at 16.7 µg/mL); actives 0.66% (n = 150,000); AID 588519; in the data active means % elongation below about 90%
MbtI inh – blocks the Mycobacterium tuberculosis siderophore enzyme MbtI. actives 0.89% (n = 100,000). P9WFX0. AID 493033. inhibition, % (test concentration not listed). purified MbtI enzyme, fluorescence intensity read-out; in the data active means inhibition mostly above about 56%, no sharp cut-off; inactive means mostly below about 77%
Target sequence (P9WFX0 whole entry, looked up): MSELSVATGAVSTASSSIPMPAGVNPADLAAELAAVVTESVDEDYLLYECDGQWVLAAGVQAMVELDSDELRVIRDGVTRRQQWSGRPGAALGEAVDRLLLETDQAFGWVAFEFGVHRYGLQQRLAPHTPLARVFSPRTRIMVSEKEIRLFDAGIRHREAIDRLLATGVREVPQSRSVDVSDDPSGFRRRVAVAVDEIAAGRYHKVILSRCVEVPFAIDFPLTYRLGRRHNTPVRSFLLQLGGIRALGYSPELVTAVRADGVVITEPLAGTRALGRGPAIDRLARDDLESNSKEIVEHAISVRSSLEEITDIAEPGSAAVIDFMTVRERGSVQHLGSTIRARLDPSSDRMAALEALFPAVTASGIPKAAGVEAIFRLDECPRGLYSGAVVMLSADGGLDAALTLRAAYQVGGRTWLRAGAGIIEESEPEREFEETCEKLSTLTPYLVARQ
Mtb MenB inh – Mtb MenB enzyme inhibition | P9WNP5 | MenB enzyme assay, absorbance read-out | inhibition, % (no concentration beside the values) | actives 0.43% (n = 100,000) | AID 540299; in the data active means inhibition above about 21%, passing the limit was not always enough
An asterisk follows results filed as active; / = no result given.

SMILES | PV pol inh | MbtI inh | Mtb MenB inh
CCOc1cc(S(=O)(=O)NCCc2ccc(OC)c(OC)c2)c(OCC)cc1-n1cnnn1 | 103 | -18 | 44*
O=C(c1ccccc1)c1ccc2nc(N3CCCC3)c3nncn3c2c1 | 103 | -3 | -7
c1ccc(CN2CCN(Cc3ccc4c(c3)OCCO4)CC2)cc1 | 100 | -2 | 8
Cn1cc(NC(=O)NCCc2ccsc2)c2ccccc2c1=O | 57* | -7 | -5
CCc1ccc(-c2nn(Cc3ccccc3)cc2CN2CCN(CC(=O)N3CCOCC3)CC2)cc1 | 97 | -9 | 3
CN1C(=O)c2ccc(NC3=NS(=O)(=O)c4ccccc43)cc2C1=O | 102 | -11 | -1
C=C/C=C(\C=C(C)C)N(C(=O)NC1CCCCC1)C1=NCCCS1 | 102 | -1 | 29*
COc1ccc(C(=O)OCC(=O)c2ccc3[nH]c(=O)[nH]c3c2)c(OC)c1 | 88* | 1 | -17
CN1c2ccccc2N(C)C1c1ccc(O)cc1 | 83* | 10 | -33
O=C1CSC(=S)N1/N=C/c1cccnc1 | 100 | 6 | -36
CCOC(=O)CCc1c(C)nc2ncnn2c1C | / | -1 | /
COC(=O)c1c(NC(=S)NCc2ccco2)sc2c1CCC(C)C2 (stereo unspecified) | 101 | -3 | -18
COC(=O)Cc1nc(-c2ccccc2)cs1 | 86* | 10 | 6
CCS(=O)c1ccccc1C(=O)OCC(=O)NCc1ccc(C)cc1 (stereo unspecified) | 107 | 0 | -13
O=C(Nc1ccccc1)Nc1ccc2c(c1)OCO2 | 104 | 6 | 9
COc1ccc(C(=O)N2c3ccccc3CC2C)cc1 (stereo unspecified) | 101 | 2 | 32*
O=C1c2ccccc2C(=O)N1c1cccnc1 | / | -12 | /
COc1ccc(/C=N/NC(=S)Nc2c(C)n(C)n(-c3ccccc3)c2=O)cc1OC | 100 | 27 | -12
Cc1snnc1C(=O)Oc1ccccc1-c1nnco1 | 78* | -61 | 10
NC(CO)C12CC3CC(CC(C3)C1)C2 (stereo unspecified) | 103 | 2 | /
O=C(NCCc1ccccc1)C1CCN(C(=O)c2ccco2)CC1 | 102 | -25 | 5
N=C1S/C(=C\c2ccc(-c3ccccc3F)o2)C(=O)N1c1ccc2c(c1)OCO2 | 99 | -26 | -11
Cc1cc(C(=O)N/N=C2\C(=O)c3cccc4cccc2c34)c(C)o1 | 102 | 4 | -35
N#Cc1c(-c2ccc3c(c2)OCO3)cc(-c2ccc(F)cc2)nc1N | 101 | 75 | -12
O=C(O)c1ccc2[nH]c3c(c2c1)CSCC3 | 84* | / | 0
SMILES | PV pol inh | MbtI inh | Mtb MenB inh
c1ccc2c3c([nH]c2c1)CCCC3 | 99 | -10 | -24
Cc1c(Cl)cccc1-n1c(SCC(=O)NCC2CCCO2)nc2n[nH]c(C)c2c1=N (stereo unspecified) | 102 | -11 | -31
COC(=O)C(O)(c1c(-c2ccccc2)nc2sccn12)C(F)(F)F (stereo unspecified) | 103 | -6 | -24
COc1ccc2[nH]c3c(=O)n(N)c(=S)[nH]c3c2c1 | 102 | 13 | -25
CN(C)S(=O)(=O)c1ccc2c(c1)oc(=O)n2C | 105 | 5 | 27*
CCN1C(=O)C(=Cc2ccc(-c3ccc(Br)c(Cl)c3)o2)C(=O)N(CC)C1=S | 99 | 90* | 4
NC(=O)c1ccccc1CCc1ccccc1 | 105 | -9 | -23
O=C(NCC1CCCO1)c1cn(-c2ccccc2)nc1-c1cccs1 (stereo unspecified) | 101 | -21 | /
N#Cc1c(-c2ccccc2)cc(-c2ccccc2)nc1SCC(O)CS(=O)(=O)Cc1ccccc1 (stereo unspecified) | 80* | / | /
O=C(Cn1c(=S)[nH]c2ccccc21)c1ccc(-c2ccccc2)cc1 | 103 | / | -13
COC(=O)CSc1ncc(C#N)c(N)n1 | 102 | 34 | 17
CCc1cccc(NC(=O)/C=C/c2ccco2)c1 | 105 | 78* | 2
CC1(C)C(=O)N(c2ccccc2F)C(=O)c2ccccc21 | 100 | -9 | 0
N#CSC12CN3CN(CN(C3)C1)C2 | 99 | 6 | 33*
COc1ccc2nc(SCC(=O)c3ccc(O)c(O)c3)[nH]c2c1 | 100 | 70* | 1
CC(C)CN(CC(C)C)S(=O)(=O)c1ccc2c(c1)CCCC(=O)N2 | 100 | 10 | 14
COc1nncc(-c2cnnc(SC)n2)n1 | 15* | / | -23
O=S(=O)(NCC(Sc1nnnn1-c1ccccc1)c1ccccc1)c1ccc(Cl)s1 (stereo unspecified) | 104 | 1 | -42
FC(F)(F)c1ccc(N2CCN(c3cc(C(F)(F)F)nc4ccccc34)CC2)nc1 | 100 | -8 | 1
C=CCNC(=O)c1ccc(CN2CCOCC2)cc1 | 101 | -27 | -26
COc1ccc(C(=O)COC(=O)c2ccc(NC(C)=O)cc2)c(OC)c1 | 107 | 8 | 3
NC(=O)C1CCN(c2nc(C3CC3)nc3c2nnn3Cc2ccccc2Cl)CC1 | 102 | 7 | 52*
COc1ccc(-n2ccn(CC(=O)Nc3ccccc3)c(=O)c2=O)cc1 | 102 | 34 | 1
CC1Cc2ccccc2N1C(=O)COC(=O)C1CCN(C(=O)Nc2ccccc2)CC1 (stereo unspecified) | 97 | 3 | -9
COc1ccccc1-c1nc(-c2cccc(Br)c2)no1 | 98 | -7 | -11
SMILES | PV pol inh | MbtI inh | Mtb MenB inh
COc1cc(/C=N/NC(N)=O)cc2sc(=O)oc12 | 99 | 81* | -14
CN(C)c1ccc(N)cc1C(=O)O | 100 | 2 | 21
CN(Cc1ccccc1)C(=O)CN(c1cccc(F)c1)S(C)(=O)=O | 101 | -22 | -8
FC(F)Oc1ccc(NC(=S)NNc2nc3ccccc3[nH]2)cc1 | 44* | 95 | 1
CC(C)C(=O)Nc1cc(S(C)(=O)=O)ccc1Cl | 97 | -12 | 4
CN(CCC(N)=O)Cc1ccccc1 | 101 | -2 | 38*
S=C(Nc1ccc2nsnc2c1)N1CCCC1 | 89* | -12 | -4
Cc1noc(C)c1CC(=O)N1CCC2CCCCC2C1 (stereo unspecified) | 103 | -8 | 2
CCN1CCc2c(sc(=NC(=O)c3ccc(F)cc3)n2C(=O)c2ccc(F)cc2)C1 | 65* | 93 | -13
O=C(CSc1cccc[n+]1[O-])N1c2ccccc2Sc2ccccc21 | 100 | -4 | /
Cc1nnc(SCC(=O)NC2CCCCC2)o1 | 100 | -4 | 2
CCCCc1ccc(N2C(=O)CS/C2=C(/C#N)S(=O)(=O)c2ccccc2)cc1 | 103 | 25 | -12
O=C(Cc1ccccc1)Nc1sc2c(c1C(=O)Nc1ccccc1)CCCCC2 | 100 | / | /
NC(=S)NNc1ccc(S(N)(=O)=O)cc1 | 101 | 51* | 3
Cn1nc(C(=O)N2CCN(c3ccc(Cl)cc3)CC2)c2c1-c1ccccc1SC2 | 110 | / | /
CNc1nc2c(c(=O)[nH]c(=O)n2C)n1Cc1cccc2ccccc12 | 101 | -1 | 24
Cc1cc(C)n(N)c(=O)c1C#N | 100 | -17 | -29
O=C(NO)c1ccccc1 | 103 | -10 | /
Nc1nnc2cc(C(=O)c3cc(F)ccc3O)cnn12 | 96 | 3 | -15
O=C(Nc1ccccc1)C1C2C=CC3(O2)C1C(=O)N(C1CCCC1)C3C(=O)NC1CCCCC1 (stereo unspecified) | 102 | 0 | -10
O=S(=O)(c1cccc(Cl)c1Cl)N1CCN(c2ncccn2)CC1 | 106 | 4 | -3
CC(C)C1NC(=S)N(c2ccccc2)N1 (stereo unspecified) | 100 | -106 | -82
CC(C)CCNC(=O)c1cc(=O)c2ccccc2[nH]1 | 98 | 4 | -25
CCOC(=O)c1c(C)csc1NC=C(C#N)C#N | 104 | -5 | -23
